Records with an inconclusive call do not appear. Activity calls are given as the source filed them. Calls follow the shape of the dose curve; as a rule, active = well fitted curve in the direction sought with a large enough effect; inconclusive = small, poorly fitted or top-dose-only effect, or another doubt; inactive = no such curve, though single readings can be large; an effect the other way counts as inactive or inconclusive. Where a SMILES comes first, the peptide text is derived from it. [ ]: non-standard residue; d: D form. ξ: configuration not given here. ξPhe(βξ-Me) = CC(c1ccccc1)C(N)C(=O)O; GABA = NCCCC(=O)O
Experiments:
[1] = molecular target: Phospholipid hydroperoxide glutathione peroxidase GPX4 (Homo sapiens) (UniProt P36969); assay: Primary qHTS Assay for Inhibitors of Recombinant Selenoprotein Glutathione Peroxidase 4 (GPX4) (AID 1845192); also: nearly all actives have a fitted effect of over 65% in size
Chain of Phospholipid hydroperoxide glutathione peroxidase GPX4 (Homo sapiens) (P36969 whole entry, looked up): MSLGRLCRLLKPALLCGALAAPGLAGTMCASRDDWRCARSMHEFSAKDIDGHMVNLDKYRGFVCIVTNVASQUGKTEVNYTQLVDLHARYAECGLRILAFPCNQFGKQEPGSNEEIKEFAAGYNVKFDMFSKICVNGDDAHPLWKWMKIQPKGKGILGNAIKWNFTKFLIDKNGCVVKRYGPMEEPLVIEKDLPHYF
How it was run: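 Steps: GPX4 plus compound, 30 min RT; add GR/GSH/NADPH master mix; start with cumene hydroperoxide; read 340/450 nm fluorescence at 0 and 15 min. Finals were 200 nM GPX4, 1 mM GSH, 0.5 mM CHP, 0.5 mM NADPH, 100 nM GR.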

[2] = molecular target: Luciferin 4-monooxygenase (Photinus pyralis) (UniProt P08659); assay: Primary firefly luciferase (FLuc) qHTS assay for identification of artifact compounds. (AID 1845220); also: nearly all actives have a fitted effect of over 60% in size
How it was run: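 Titrated compounds were incubated 15 min at RT, protected from light, with luciferin and ATP at 10 uM; reaction started with 10 nM FLuc, luminescence imaged at 5 min, and concentration-response fitted by Hill equation.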

[3] = Primary fluorescence-based thiol-reactive (MSTI) qHTS assay for identification of artifact compounds. (AID 1845221); also: nearly all actives have a fitted effect of over 65% in size; also: potency is read from the fitted curve at half-maximal effect;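 as to activity change, negative = thiol reactive: series mostly up to about 54 µM; thiol-reactive compounds lower the probe fluorescence signal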
How it was run: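 qHTS titration of compound; 4 uM MSTI, PBS pH 7.4, 2% DMSO; 1 h RT, dark; fluorescence 525/598 nm; normalized to Acetyl-MSTI and MSTI; 4-parameter Hill fit.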

[4] = tested on: Nanoluciferase (engineered Oplophorus gracilirostris luciferase); assay: Primary Nanoluciferase (NLuc) qHTS assay for identification of artifact compounds. (AID 1845222);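 also: NLuc secreted into diluted conditioned medium of S16 cells; series mostly up to about 54 µM; 0% = DMSO and -100% = no enzyme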
How it was run: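 qHTS format, against NLuc in S16 cell-conditioned medium. Nano-Glo substrate 1:100 was added after 15 min at room temperature. Luminescence was taken after a further 5 min.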

[5] = Primary redox qHTS assay for identification of artifact compounds. (AID 1845223);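 also: 0% = DMSO and 100% = reference compound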
How it was run: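 Redox-cycling detection via DTT (250 uM final) oxidation coupled to Amplex Red (25 uM)/HRP (250 mU/mL) in HBSS. 15 min preincubation plus 30 min after DTT, room temperature. Ex/Em 525/598 nm; 4-parameter Hill fit against DMSO and 10 uM DA3003.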

[6] = molecular target: Cytochrome P450 3A4 (Homo sapiens) (UniProt P08684); assay: qHTS for inhibitors of CYP3A4 against the NCATS DSHEA and TCM libraries (AID 1919971);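 also: % is scaled to controls: 0 for no effect and ±100 for the full control effect; inhibition lowers luminescence from luciferin made by CYP3A4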
Chain of Cytochrome P450 3A4 (Homo sapiens) (P08684 whole entry, looked up): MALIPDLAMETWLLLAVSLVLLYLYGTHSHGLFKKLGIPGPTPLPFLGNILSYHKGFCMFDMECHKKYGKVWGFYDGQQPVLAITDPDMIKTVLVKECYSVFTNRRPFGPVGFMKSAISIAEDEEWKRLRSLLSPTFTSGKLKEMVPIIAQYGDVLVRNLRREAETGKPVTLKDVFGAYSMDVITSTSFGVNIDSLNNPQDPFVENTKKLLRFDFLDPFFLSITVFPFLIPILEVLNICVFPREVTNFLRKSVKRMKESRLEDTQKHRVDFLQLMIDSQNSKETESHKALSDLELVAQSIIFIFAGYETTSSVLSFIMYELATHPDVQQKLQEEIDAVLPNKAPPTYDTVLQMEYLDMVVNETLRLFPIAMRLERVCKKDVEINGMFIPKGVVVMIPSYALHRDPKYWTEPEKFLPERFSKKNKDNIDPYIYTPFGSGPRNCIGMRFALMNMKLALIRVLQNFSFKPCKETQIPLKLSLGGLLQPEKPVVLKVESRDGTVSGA
From the text: Assay Development and Screening Technology Laboratory (ADST)
National Center for Advancing Translational Sciences (NCATS), Rockville, MD
National Institute of Health (NIH), Bethesda, Maryland
Dietary Supplements and Natural Products have minor oversight of their safety and efficacy. We assembled a collection of Dietary Supplements and Natural Products (DSNP) as well as Traditional Chinese Medicinal (TCM) Plant extracts, which were screened against an in vitro panel of assays, including a liver cytochrome p450 enzyme panel, CAR/PXR signaling pathways, and P-gp transporter assays, to assess their activity. This pipeline facilitated the interrogation of Natural Product-Drug Interaction (NaPDI) through prominent metabolizing pathways. In addition, we compared the activity profiles of the DSNP/TCM substances with those of an approved drug collection. Many of the approved drugs have well-annotated mechanisms of action (MOA) while the MOAs for most of the DSNP and TCM samples remain unknown. Based on the premise that compounds with similar activity profiles tend to share similar targets or MOA, we clustered the library activity profiles to identify overlap with the NCATS Pharmaceutical Collection to predict the MOAs of the DSNP/TCM substances. Overall, we highlight four significant bioactivity profiles (measured by p-values) as examples of this prediction. To assess broad cytotoxicity, we employed screening against a HepG2 cell line. In addition, transporter-mediated drug interactions are utilized in the characterization of DDIs using a P-glycoprotein (P-gp) assays. To profile potential P-gp activity, a differential cell viability was measured against two cell lines: a parental KB-3-1 human cervical adenocarcinoma cell line and the drug-resistant subline KB-8-5-11 that overexpresses P-gp.
To this end, we profiled both collections for potential CAR and/or PXR activity, employing a previously published 1536-well qHTS assay.
[1] Lee TD, et al. A High-Throughput Screen of a Library of Therapeutics Identifies Cytotoxic Substrates of P-glycoprotein. Mol Pharmacol. Nov 2019;96(5):629-640. doi:10.1124/mol.119.115964
PROTOCOL TABLE (as described by Inglese J, Shamu CE and Guy RK. 2007)
SEQUENCE No. (e.g., 1, 2, 3, etc.); […] (e.g., Cells, Incubation, Reagent, etc.); VALUE; DESCRIPTION.
1; Reagent; 2 uL; cytochrome P450 enzyme and luciferin substrate or buffer only, white solid-bottom Greiner plate.
2; Compounds and control; 16 nL; Kalypsis pintool (Wako USA) equipped with a 1536-well pin head to transfer to the assay plates.
3; Incubation; 15 min; room temperature.
4; Reagent; 2 uL; nicotinamide adenine dinucleotide phosphate (NADPH).
5; Incubation; 30 - 45 min; room temperature in the dark.
6; Reagent; 4 uL; P450-Glo assay detection reagent.
7; Centrifuge; 1000 RPM; 15 seconds.
8; Incubation; 30 min; room temperature.
9; Read; Luminescence; ViewLux plate reader.
NOTES (numbers refer to Sequence numbers above)
1. A 2 uL mixture of corresponding enzymes and luciferin substrate (final concentrations CYP enzyme-specific and pro-luciferin substrate-specific) or minus-enzyme (assay buffer conditions supplied by the manufacturer for respective enzyme isoform; typically, 100 mM KPO4) and luciferin substrate were dispensed using a BioRAPTR FRD (Beckman Coulter, Brea, CA) into columns of a 1536-well white solid-bottom medium binding plate (Greiner Bio-One, Monroe, NC). Five isoforms of cytochrome P450 were used (CYP1A2, CYP2C9, CYP2C19, CYP2D6, and CYP3A4).
2. […]

[7] = molecular target: Cytochrome P450 2D6 (Homo sapiens) (UniProt P10635); assay: qHTS for inhibitors of CYP2D6 against the NCATS DSHEA and TCM libraries (AID 1919972); also: % is scaled to controls: 0 for no effect and ±100 for the full control effect
Chain of Cytochrome P450 2D6 (Homo sapiens) (P10635 whole entry, looked up): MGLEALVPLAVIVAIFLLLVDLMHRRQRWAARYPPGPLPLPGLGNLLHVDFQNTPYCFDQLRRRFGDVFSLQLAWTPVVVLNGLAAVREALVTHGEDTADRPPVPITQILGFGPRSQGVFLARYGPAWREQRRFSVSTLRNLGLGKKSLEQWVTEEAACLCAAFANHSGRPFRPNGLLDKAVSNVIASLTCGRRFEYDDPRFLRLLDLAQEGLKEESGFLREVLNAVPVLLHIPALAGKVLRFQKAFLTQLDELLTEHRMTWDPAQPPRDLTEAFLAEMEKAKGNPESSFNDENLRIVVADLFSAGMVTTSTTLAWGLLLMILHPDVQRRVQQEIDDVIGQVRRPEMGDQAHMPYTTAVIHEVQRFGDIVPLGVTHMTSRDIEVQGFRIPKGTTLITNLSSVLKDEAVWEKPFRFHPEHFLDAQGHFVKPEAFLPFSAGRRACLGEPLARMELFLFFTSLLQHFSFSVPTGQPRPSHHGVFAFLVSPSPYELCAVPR
How it was run: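 qHTS, concentration–response format with most substances from 19.5 nM. CYP2D6 + pro-luciferin substrate, 15 min with compound, then 1x NADPH regen, 30–45 min RT dark. Glo detection 30 min, luminescence. Quinidine control.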

[8] = molecular target: Cytochrome P450 2C19 (Homo sapiens) (UniProt P33261); assay: qHTS for inhibitors of CYP2C19 against the NCATS DSHEA and TCM libraries (AID 1919974);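 also: luminescence from luciferin released by CYP2C19 oxidation of a pro-luciferin substrate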; also: potency is read from the fitted curve at half-maximal effect
Chain of Cytochrome P450 2C19 (Homo sapiens) (P33261 whole entry, looked up, canonical isoform): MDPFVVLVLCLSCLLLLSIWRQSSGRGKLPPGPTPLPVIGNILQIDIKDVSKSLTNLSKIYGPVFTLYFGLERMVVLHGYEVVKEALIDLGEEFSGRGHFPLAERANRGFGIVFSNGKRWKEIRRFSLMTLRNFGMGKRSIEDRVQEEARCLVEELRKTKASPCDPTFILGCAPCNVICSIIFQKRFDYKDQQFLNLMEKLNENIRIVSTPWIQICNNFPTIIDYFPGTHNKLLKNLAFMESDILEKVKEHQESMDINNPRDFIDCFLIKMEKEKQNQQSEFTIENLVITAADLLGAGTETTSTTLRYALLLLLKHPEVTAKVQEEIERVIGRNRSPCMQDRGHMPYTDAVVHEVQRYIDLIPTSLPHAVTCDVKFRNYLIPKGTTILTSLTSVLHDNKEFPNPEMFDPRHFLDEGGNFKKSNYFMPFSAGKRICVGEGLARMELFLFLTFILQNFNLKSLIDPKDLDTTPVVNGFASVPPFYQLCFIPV
How it was run: (§1)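 Isoform-specific enzyme and substrate levels; enzyme-free wells as background. Reaction: 1x NADPH regenerating system, 30-45 min, room temperature, shielded from light; luminescent detection reagent added, 30 min.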

[9] = KB-3-1 P-gp reporter qHTS against the NCATS DSHEA and TCM libraries (AID 1919975); also: 0% is about no effect
How it was run: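 KB-3-1 parental line, 1536-well qHTS: cells seeded, ~4 h attachment, pintool compound addition, ~72 h at 37C, then CellTiter-Glo, 30 min RT, luminescence. Concentration-response format.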

[10] = molecular target: Cytochrome P450 2C9 (Homo sapiens) (UniProt P11712); assay: qHTS for inhibitors of CYP2C9 against the NCATS DSHEA and TCM libraries (AID 1919973);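 also: luminogenic pro-luciferin CYP2C9 substrate turned into luciferin with NADPH regeneration; series mostly up to about 34 µM; % is scaled to controls: 0 for no effect and ±100 for the full control effect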
Chain of Cytochrome P450 2C9 (Homo sapiens) (P11712 whole entry, looked up): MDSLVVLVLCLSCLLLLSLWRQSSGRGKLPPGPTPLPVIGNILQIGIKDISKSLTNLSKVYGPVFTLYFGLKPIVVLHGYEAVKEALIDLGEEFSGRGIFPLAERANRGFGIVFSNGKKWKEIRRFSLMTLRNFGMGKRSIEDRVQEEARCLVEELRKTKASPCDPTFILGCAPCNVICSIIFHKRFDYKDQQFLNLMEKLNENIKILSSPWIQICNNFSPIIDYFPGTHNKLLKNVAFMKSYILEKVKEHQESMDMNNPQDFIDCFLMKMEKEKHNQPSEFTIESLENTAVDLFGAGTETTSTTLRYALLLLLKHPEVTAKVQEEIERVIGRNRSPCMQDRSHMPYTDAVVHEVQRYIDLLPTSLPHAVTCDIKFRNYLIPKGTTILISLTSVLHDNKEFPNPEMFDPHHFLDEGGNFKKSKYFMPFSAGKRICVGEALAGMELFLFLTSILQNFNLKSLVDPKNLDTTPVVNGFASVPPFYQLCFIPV
How it was run: as §1

Nc1nc2c(ncn2[C@@H]2O[C@H](CO)[C@@H](O)[C@H]2O)c(=O)[nH]1
inactive: Potency [1] | Potency [2] | Potency [3] | Potency [4] | Potency [5]

Cc1ccc(NC(=O)Nc2cc(C(F)(F)F)ccc2F)cc1Nc1ccc2c(c1)NC(=O)/C2=C\c1ccc[nH]1
inactive: Potency [1] | Potency [2] | Potency [5]
active: Potency [3] 1.34 µM

C[C@H](NC(c1cccc(C[P+](=O)O)c1)[C@H](C)O)c1ccc(Cl)c(Cl)c1 (stereo not given in full)
inactive: Potency [1] | Potency [2] | Potency [3] | Potency [5]

C[C@@H]1O[C@@H](O[C@H]2[C@H](O[C@H]3[C@H](O[C@H]4CC[C@@]5(C)C(CC[C@]6(C)C5CC=C5[C@@H]7CC(C)(C)C[C@@H](O)[C@]7(C)CC[C@]56C)[C@@]4(C)CO)O[C@H](C(=O)O)[C@@H](O)[C@@H]3O)OC[C@H](O)[C@@H]2O)[C@H](O)[C@H](O)[C@H]1O (stereo not given in full)
inactive: Potency [1] | outcome [2] inactive [at 11.6 µM] | activity change, negative = thiol reactive [3] 129% [at 11.5 µM] | activity, negative = inhibition [4] -0.768% [at 11.6 µM] | redox activity (% of DA3003) [5] 17.9% [at 11.5 µM]

Cc1ccccc1-n1c([C@H](C)Nc2nc(N)nc3nc[nH]c23)nc2cccc(C)c2c1=O
inactive: Potency [1] | Potency [2] | Potency [3] | Potency [4] | Potency [5]

COc1ccc([C@H]2CNC(=O)C2)cc1OC1CCCC1
inactive: Potency [1] | Potency [2] | Potency [3] | Potency [5]

CC(C)=CCC(O)/C(C)=C/CO[C@@H]1O[C@H](CO)[C@@H](O)[C@H](O)[C@H]1O (stereo not given in full)
inactive: Potency [1] | Potency [2] | Potency [3] | Potency [4] | Potency [5] | outcome [6] | outcome [7] | outcome [9]
active: Potency [8] 2.51 µM

CC(C)=CCC[C@](C)(O)[C@H]1CC[C@]2(C)[C@@H]1[C@H](O)CC1[C@@]3(C)CC[C@H](O)C(C)(C)[C@@H]3[C@@H](O[C@@H]3O[C@H](CO)[C@@H](O)[C@H](O)[C@H]3O[C@@H]3O[C@H](CO)[C@@H](O)[C@H](O)[C@H]3O)C[C@]12C (stereo not given in full)
inactive: Potency [1] | Potency [2] | Potency [3] | Potency [4] | outcome [6] | outcome [7] | outcome [10] | Potency [8] | outcome [9]

CCCn1c(=O)c2[nH]c(-c3ccc(OCC(=O)O)cc3)nc2n(CCC)c1=O
inactive: Potency [1] | Potency [2] | Potency [3] | Potency [4] | Potency [5]

Cc1oc2ccccc2c1CNC(=O)NCc1cccs1
inactive: Potency [1] | Potency [2] | Potency [3] | Potency [5]

Cc1cc(C)c(CNC(=O)c2cc(-c3ccc(CN4CCOCC4)cc3)cc3c2cnn3C2CCCC2)c(=O)[nH]1
inactive: Potency [1] | Potency [2] | Potency [3] | Potency [5]

O=C(CO)[C@@H](O)[C@H](O[C@@H]1O[C@H](CO)[C@H](O)[C@H](O)[C@H]1O)[C@H](O)CO
inactive: Potency [1] | Potency [2] | Potency [3] | Potency [4] | Potency [5]

CCNC(=O)C1OC(n2cnc3c(N)nc(NCCc4ccc(CCC(=O)O)cc4)nc32)C(O)C1O (stereo not given)
inactive: Potency [1] | Potency [2] | Potency [3] | Potency [4] | Potency [5]

C=C(C)C1CCC(C)C12CC(O)C1(C)OC1C2OC(=O)C(N)CCC(=O)O (stereo not given)
inactive: Potency [1] | Potency [2] | Potency [3] | Potency [5]

Cc1nc(C)c(-c2ccc(C3CCC(CC(=O)O)CC3)cc2)nc1C(N)=O (stereo not given)
inactive: Potency [1] | Potency [2] | Potency [3] | Potency [5]

C=CC(=O)Nc1cccc(CN2C(=O)N(c3c(Cl)c(OC)cc(OC)c3Cl)Cc3cnc(NCCCCN(CC)CC)nc32)c1
inactive: Potency [1] | Potency [2] | Potency [3] | Potency [4] | Potency [5]

COc1cc(/C=C/C(=O)OC[C@H]2O[C@@](CO)(O[C@H]3O[C@H](CO)[C@@H](O)[C@H](O)[C@H]3O)[C@@H](OC(=O)/C=C/c3ccc(O)c(OC)c3)[C@@H]2O)ccc1O
inactive: Potency [1] | Potency [2] | Potency [4] | Potency [5]
active: Potency [3] 3.54 µM

O=C1OCC(c2ccccc2)=C1Cc1ccccc1
inactive: Potency [1] | Potency [2] | Potency [3] | Potency [5]

CC(=O)OC1C(c2ccccc2)CCC(c2ccccc2)C1OC(C)=O (stereo not given)
inactive: Potency [1] | Potency [2] | Potency [3] | Potency [4] | Potency [5]

CC1NC(=O)CCCNC(=O)C(Cc2c[nH]c3ccccc23)NC(=O)C(C)NC(=O)C(C(C)C)NC(=O)C(C(C)c2ccccc2)NC(=O)C(C(C)C)NC1=O (stereo not drawn) (cyclo([GABA]AV[ξPhe(βξ-Me)]VAW); configuration not given here)
inactive: Potency [1] | Potency [2] | Potency [3] | Potency [4] | Potency [5]

OC[C@H]1O[C@@H](OC[C@H]2O[C@@H](OC/C=C/c3ccccc3)[C@H](O)[C@@H](O)[C@@H]2O)[C@@H](O)[C@@H]1O
active: Potency [3] 10.3 µM
inactive: Potency [1] | Potency [2] | Potency [4] | Potency [5] | outcome [6] | outcome [7] | outcome [10] | Potency [8] | outcome [9]

— PubChem BioAssay (NCATS)
